We go through 21 molecules from PubChem BioAssay (NCI).

Structures are written as SMILES. This is part of a sample that, as a whole, favours compounds with a hit. Of some 83,000 tested, about 20% had one in any assay.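 Growth was measured after 48 h exposure to one concentration of compound in 96-well plates. Values under 10 count as active.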 A number with no mark means an inactive call. The source made the active and inactive calls.

In this test the test system is NCI/ADR-RES ovarian. The test can be described thus: NCI-60 one-dose screen, 48 h (100 = growth as untreated, 0 = no growth, -100 = all killed). The settings on record: 10 µM unless noted.
As for `C=C(C)[C@@H]1CC[C@]2(COCCCNCCCN)CC[C@]3(C)[C@H](CC[C@@H]4[C@@]5(C)CC[C@H](O)C(C)(C)[C@@H]5CC[C@]43C)[C@@H]12`, the growth is -65.5% (active). In the case of `CCN(CC)S(=O)(=O)c1ccc(-c2nc(C(Cl)Cl)nc3cc(-c4ccc(F)cc4)nn23)cc1`, the growth is 23.5%. The figure for `O=C(COc1ccc(/C=C2\C(=O)Nc3ccc(F)cc32)cc1)Nc1ccccc1` is 101%; for `CN1CCN(c2ccc(Nc3nc(NCCCNS(=O)(=O)c4ccc(F)cc4)c4sccc4n3)cc2)CC1` it is 87.8%; for `COc1cccc(N2CCN(C3=C(Cl)C(=O)c4ncccc4C3=O)CC2)c1` it is 81.9%.

With `C#CCOc1cccc(-c2nc(N)nc(Nc3ccccc3SSc3ccccc3Nc3nc(N)nc(-c4cccc(OCC#C)c4)n3)n2)c1`, the growth is 5.66% (active). The figure for `O=C(CSc1nnc(-c2ccc(Cl)cc2)n1-c1ccccc1)Nc1ccc(Cl)cc1` is 34.7%; for `NC(=O)n1c(=O)n(-c2cccc(C(F)(F)F)c2)c(=O)c2cc(-c3ccc(F)cc3F)ccc21` it is 2.36% (active); for `C#CCOc1ccc(/C=N/Nc2nc(-c3ccc(OC)cc3)cs2)cc1` it is 89.6%. With `O=C(CSc1nnc(-c2ccc(Cl)cc2)n1-c1ccccc1)Nc1ccccc1Cl`, the growth is 54.8%. In the case of `CCOC(=O)c1c(NC(=O)c2cccc(C(F)(F)F)c2)sc2c3c(ccc12)OCN(C)C3`, the growth is -54.3% (active). The figure for `CN1CCN(Cc2ccc(NC(=O)c3cncc(C#Cc4cnc5ccc(O[C@@H]6CCOC6)nn45)c3)cc2C(F)(F)F)CC1` is -34.5% (active); for `O=C(CCCCCCNC(=O)c1csc(Br)n1)NO` it is 9.08% (active); for `O=C(NCCNc1cc(-c2cn(-c3ccccc3)nc2-c2cccc(O)c2)ccn1)Nc1cc(C(F)(F)F)cc(C(F)(F)F)c1` it is 91.9%. The figure for `COC(=O)c1ccc(NC2=C(Cl)C(=O)c3nc(C)ccc3C2=O)cc1` is 19.7%; for `CCOP(=O)(OCC)OC[C@]12CCC(C)(C)C[C@H]1C1=CC[C@@H]3[C@@]4(C)CC[C@H](OP(=O)(OCC)OCC)C(C)(C)[C@@H]4CC[C@@]3(C)[C@]1(C)CC2` it is 65.8%. For `C/C(=N/N)c1nnn(-c2ccc(Br)cc2)c1C` the value was 104%.

In the case of `O=C(N/N=C\c1ccc(F)cc1)c1ccc2nc(-c3ccc(Br)cc3)[nH]c2c1`, the growth is 68.2%.

For the molecule `CCCCCc1ccc(S(=O)(=O)Nc2cc(-c3csc(N)n3)ccc2OC)cc1`, the growth was 88%.

On to `CN1CCN(c2ccc(Nc3nc(NCCNS(=O)(=O)c4ccc5ccccc5c4)c4sccc4n3)cc2)CC1`, for which the growth was 90.3%. The figure for `CCn1c2ccc(/C=N/N(C)S(=O)(=O)CCN(C)C)cc2c2cc(/C=N/N(C)S(=O)(=O)CCN(C)C)ccc21` is 54.7%.
